Assay outcomes (PubChem)
Most compounds without a hit are left out; they make up all but 2.5% or so of the library.
MEKK2mut PB1 HTS = signal of MEK5 binding to mutant human MEKK2 PB1 domain | bead flow cytometry, Alexa488-MEK5 binding to MEKK2 mutant | 290,000 tested, 0.35% active | percent response, % at 10 µM; in the data active means percent response above about 24%, passing the limit was not always enough
MEKK3 PB1 HTS = MEKK3-MEK5 PB1 interaction, increase or decrease; Q99759; bead-based flow cytometry, Alexa488-MEK5 binding to MEKK3; actives lie on both sides; 0 = blocked by unlabeled MEK5, 100 = vehicle; binding response (% of control), % at 10 µM; 290,000 tested, 1.4% active;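 active means binding response more than 3 SD above or below the average of its plate-row segment, actives on both sides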;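 further: Alexa488 bead fluorescence after subtracting the streptavidin-only scavenger bead signal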
GRK2 inh = human GRK2 inhibition via aptamer displacement; P25098; bead flow cytometry, FAM-aptamer displacement from GRK2; inhibition of aptamer binding, % at 10 µM; 330,000 tested, 0.59% active;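 active means inhibition of aptamer binding above 40%, roughly 3 SD of noise, on plates passing a quality check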;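 further: median bead fluorescence of bound FAM aptamer so fluorescent compounds give negative values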
Target sequence (P25098 whole entry, looked up): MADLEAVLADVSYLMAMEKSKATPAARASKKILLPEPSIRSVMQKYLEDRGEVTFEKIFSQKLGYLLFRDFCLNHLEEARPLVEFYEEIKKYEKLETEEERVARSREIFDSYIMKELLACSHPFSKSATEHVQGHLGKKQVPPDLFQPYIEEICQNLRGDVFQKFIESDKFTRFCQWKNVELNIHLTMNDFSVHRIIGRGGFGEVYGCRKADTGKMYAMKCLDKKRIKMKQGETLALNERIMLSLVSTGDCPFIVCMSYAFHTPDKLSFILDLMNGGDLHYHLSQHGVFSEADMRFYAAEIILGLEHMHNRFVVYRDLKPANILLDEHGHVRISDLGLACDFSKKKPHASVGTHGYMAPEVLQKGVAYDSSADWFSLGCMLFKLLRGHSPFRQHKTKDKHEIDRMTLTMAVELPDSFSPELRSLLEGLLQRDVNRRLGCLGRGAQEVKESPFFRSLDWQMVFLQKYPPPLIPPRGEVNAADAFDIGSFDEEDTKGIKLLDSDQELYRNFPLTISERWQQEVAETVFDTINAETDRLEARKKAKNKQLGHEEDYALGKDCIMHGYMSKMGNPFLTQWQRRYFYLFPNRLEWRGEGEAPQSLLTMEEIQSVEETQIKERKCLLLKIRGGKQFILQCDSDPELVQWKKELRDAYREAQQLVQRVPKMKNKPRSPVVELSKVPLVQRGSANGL
MEKK2wt PB1 HTS = raises or lowers MEK5 binding to wildtype human MEKK2 PB1 domain. Q9Y2U5. bead flow cytometry, Alexa488-MEK5 binding to MEKK2 WT; actives lie on both sides. binding response (% of control), % at 10 µM. 290,000 tested, 1.1% active. AID 1531; in the data active means binding response below about 67% or above about 130%
GRK2 CP1 = confirmation of human GRK2 inhibitors displacing RNA aptamer; 2,000 tested, 4% active; bead-bound GRK2, FAM-aptamer displacement, flow cytometry; aptamer displacement, % at 10 µM; shares compounds with GRK2 inh;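 active means aptamer displacement above 40%, near three times the noise of non-fluorescent compounds, on plates passing quality checks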;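 further: negative values mostly reflect intrinsic compound fluorescence rather than true enhancement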
Aptamer quench SP = aptamer fluorescence quenching in GRK2 counter-screen | Carboxyfluorescein RNA aptamer on beads, flow cytometry quenching; active compounds read low | shares compounds with GRK2 inh | 2,000 tested, under 10 active | fluorescence response (% of DMSO), % at 10 µM;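 active means compounds that quench the bead-bound fluorescent RNA probe, cutting fluorescence to under half of the solvent control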;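 further: counterscreen run without GRK2 so only probe quenching by compound is measured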
GRK2 confirm 2 = confirmation of human GRK2 inhibitors binding RNA aptamer site; 360 tested, under 10 active; shares compounds with GRK2 inh; bead-bound GRK2, FAM-aptamer displacement, flow cytometry; inhibition of aptamer binding, % at 10 µM;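 active means inhibition of aptamer binding above 40%, about triple the noise seen with nonglowing compounds, on plates passing quality control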;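 further: negative values mostly come from compounds that fluoresce themselves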
FAM quench SP = quenches fluorescent RNA aptamer, GRK2 hit artifact | shares compounds with GRK2 inh | carboxyfluorescein RNA aptamer beads, flow cytometry quenching; active compounds read low | fluorescence response vs DMSO, % at 10 µM | 360 tested, under 10 active | AID 588494;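 active means response vs DMSO under 50%, meaning signal dropped by over half, treated as fluorescence quencher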;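 further: labelled aptamer on streptavidin beads without GRK2 as a quench counter-screen; 100% = bead fluorescence of DMSO wells and lower means quenching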
* hit, by the source's call; x = no result given.

SMILES | MEKK2mut PB1 HTS | MEKK3 PB1 HTS | GRK2 inh | MEKK2wt PB1 HTS | GRK2 CP1 | Aptamer quench SP | others
CCOC(=O)c1c(C)n2c3c(cc(C)cc13)CCC2 | x | x | 86* | x | -2 | 92
COc1ccc(NC(=O)C(=O)N2N=C3CCCCC3C2(O)C(F)(F)F)cc1 (stereo not given) | -7 | 102 | 41* | 91 | x | x | GRK2 confirm 2=9;FAM quench SP=109
O=C(O)c1ccc(CS(=O)(=O)c2cccc(C(F)(F)F)c2)o1 | 5 | 101 | 0 | 98 | x | x | GRK2 confirm 2=-2;FAM quench SP=101
CCN(CC)S(=O)(=O)c1ccc(N2CCOCC2)c(NC(=O)COc2ccccc2C)c1 | x | x | 74* | x | -1 | 100
CCc1nnc(NC(=O)c2cccc(S(=O)(=O)N3CCCCC3)c2)s1 | 4 | 101 | 95* | 102 | x | x | GRK2 confirm 2=-9;FAM quench SP=99
Cc1ccc(NC(=O)CCS(=O)(=O)c2ccc3c(c2)NC(=O)C(C)S3)cc1Cl (stereo not given) | 6 | 106 | 2 | 102 | x | x | GRK2 confirm 2=-2;FAM quench SP=99
Cc1ccc(S(=O)(=O)N(C)c2ccc(C(=O)N3CCc4ccccc4C3)cc2)cc1 | -3 | 99 | 57* | 96 | -4 | 98
Cc1onc(-c2ccccc2Cl)c1C(=O)NCc1nc(-c2ccc(C(F)(F)F)cc2)no1 | 1 | 103 | 0 | 100 | x | x
Cc1[nH]n(-c2ccc([N+](=O)[O-])cc2)c(=O)c1C=NCCc1ccc(S(N)(=O)=O)cc1 | -2 | 100 | 0 | 98 | x | x
O=C(CSc1nc2c(sc3ccccc32)c(=O)n1CCCN1CCCC1)NCc1ccccc1 | 4 | 101 | 0 | 113 | x | x
Cc1ccc(OCC(O)CNCc2ccccc2)cc1C (stereo not given) | 1 | 94 | 0 | 103 | x | x
CCC(Sc1nc2ccccc2o1)C(=O)O (stereo not given) | 3 | 104 | 0 | 102 | x | x
C/C(=N\NC(=O)CCC(=O)NCc1ccccc1)c1ccco1 | -1 | 98 | 0 | 103 | x | x
CC1CC(C)CN(C(=O)C2CCN(S(=O)(=O)c3ccc4c(c3)CC(C)N4C(=O)C3CC3)CC2)C1 (stereo not given) | 4 | 106 | 3 | 106 | x | x
O=C(NCc1ccncc1)c1cccc(Cn2cc(Br)cn2)c1 | 1 | 110 | 0 | 103 | 4 | 98
COc1ccc(CNC(=O)C2COc3ccccc3O2)c(OC)c1 (stereo not given) | x | x | 4 | x | -3 | 99
Cc1ccc(NC(=O)c2nc[nH]c2C(=O)N[C@@H](C)C(=O)OC(C)(C)C)cc1 | 1 | 99 | 0 | 95 | x | x
COc1ccc(-c2nc(SCC(=O)Nc3nccs3)c(-c3ccc(Cl)cc3)[nH]2)cc1 | 5 | 116 | 2 | 108 | x | x
COc1ccc([N+](=O)[O-])cc1NC(=O)c1cccs1 | -4 | 108 | 1 | 103 | x | x
CCCCCC(=O)Nc1cccc(C2=NOC3(C2)C[C@@H](C(N)=O)N(C(=O)c2cc([N+](=O)[O-])cc([N+](=O)[O-])c2)C3)c1 (stereo not given in full) | -4 | 99 | 6 | 100 | x | x
Nc1nc(N(Cc2ccccc2)Cc2ccccc2)nc(C(F)(F)F)n1 | x | x | 43* | x | x | x | GRK2 confirm 2=-6;FAM quench SP=100
Cc1cccc(Oc2ccc(S(=O)(=O)N3CCCCC3)cc2NC(=O)C2=COCCO2)c1 | x | x | 31 | x | -4 | 97
CN(C)c1ccc(/C=C/c2ccc3ccccc3n2)cc1 | 4 | 97 | 4 | 93 | x | x
COc1ccc(S(=O)(=O)N2CCN(Cc3ccc(Cl)cc3)CC2)cc1 | -3 | 93 | 65* | 97 | 0 | 102
CCCN(CCC)CCCNC(=O)c1ccc(CS(=O)(=O)c2c(Cl)cccc2Cl)o1 | 7 | 103 | 48* | 111 | x | x | GRK2 confirm 2=-14;FAM quench SP=99
SMILES | MEKK2mut PB1 HTS | MEKK3 PB1 HTS | GRK2 inh | MEKK2wt PB1 HTS | GRK2 CP1 | Aptamer quench SP | others
Cc1ccc(C2=NN(C(=O)CCC(=O)O)C(c3cn(-c4ccccc4)nc3-c3ccc(C)cc3)C2)cc1 (stereo not given) | -8 | 102 | 7 | 91 | 0 | 103
COC(=O)C1=C(C(=O)OC)[C@@H]2Nc3ccccc3[C@@]23C[C@@H](C(=O)OC)N(C(=O)C2CCC2)C3=N1 | 0 | 102 | 0 | 98 | x | x
Nc1nc(COC(=O)C2CCN(C(=O)c3ccc(Cl)cc3)CC2)nc(Nc2ccccc2)n1 | x | x | 0 | x | x | x
COc1ccc(Br)cc1S(=O)(=O)NCc1ccccc1 | -2 | 99 | 0 | 97 | x | x
COCOc1ccc(C=O)c(OCOC)c1 | 4 | 104 | 98* | 108 | -1 | 100
O=c1c(=Nc2ccccc2O)c(=O)c2ccccc12 | 3 | 113 | 70* | 106 | 2 | 98
N#CC(c1ccccc1O)N1N=C(c2ccccc2)CC1c1ccccc1 (stereo not given) | -5 | 101 | 46* | 91 | 1 | 39*
Cc1ccc(NC(=O)CC(C)S(=O)(=O)c2ccc3c(c2)NC(=O)CO3)c(Cl)c1 (stereo not given) | 1 | 100 | 0 | 101 | x | x | GRK2 confirm 2=-40;FAM quench SP=102
COc1ccc(-c2nn(-c3ccccc3)cc2CNCc2cccnc2)c(F)c1 | -6 | 110 | 47* | 104 | -4 | 101
Cc1ccc(/C=C2\SC(=S)N(C3CCS(=O)(=O)C3)C2=O)o1 (stereo not given) | -7 | 89 | 43* | 83 | 7 | 104
Cc1cc(C)n2nc(C(=O)N/N=C/c3cccc(Cl)c3)nc2n1 | 5 | 102 | 1 | 100 | x | x
CCOC(=O)c1c(NC(=O)CSc2nc3ccccc3c(=O)n2-c2ccc(F)cc2)sc(C(C)=O)c1C | -2 | 90 | 73* | 91 | -3 | 103
CC1=C(C(=O)OCC2CCCCC2)C(c2cccc(O)c2)NC(=O)N1 (stereo not given) | 4 | 98 | 0 | 98 | x | x
O=C1NC(=S)S/C1=C\c1ccc(SCc2ccccc2)o1 | -1 | 111 | 46* | 90 | 21 | 97
CN(Cc1ccccc1O)CC1CCCN(CCc2ccc(Cl)cc2)C1 (stereo not given) | 11 | 105 | 0 | 126 | x | x
O=C(O)CC/C(=N/NC(=O)CNC(=O)C(c1ccccc1)c1ccccc1)c1ccccc1 | -1 | 97 | 90* | 99 | 3 | 96
CC(OC(=O)Cc1c[nH]c2ccccc12)C(=O)N(C)c1ccccc1 (stereo not given) | x | x | 9 | x | -1 | 96
CCOc1ccc(NC(=O)C2CCCN2S(=O)(=O)c2ccc3c(c2)C(C)(C)C(=O)N3C)cc1 (stereo not given) | 2 | 100 | 48* | 105 | 2 | 96
